Laboratory results from PubChem BioAssay AID1259343 (VanderVen Lab, College of Veterinary Medicine, Cornell …, 2017).
Among all 6,200 compounds or so, about 2,900 (47%) were called active. The set was probably picked from earlier hits. This is one part of the list. A number with no mark means an inactive call. No stated cut-off is given here; in the data, active means inhibition above about 50%; inactive means the rest.

Test: Mycobacterium tuberculosis growth inhibition, primary screen (AID 1259343)
Conditions: inhibition: at 10 µM, stronger effect = higher value; outcome: 10 uM

Row | Structure (SMILES) | inhibition
1 | CC(C(O)c1ccccc1)N(C)C(=O)c1ccccc1 (stereo not given) | 1.34%
2 | O=c1nc(/C=C/c2cccc3ccccc23)cc(C(F)(F)F)[nH]1 | -5.05%
3 | CCc1cc(=O)[nH]c(-n2nc(C)cc2NC(=O)C23CC4CC(CC(C4)C2)C3)n1 | 93.6% (active)
4 | CC(=NN=c1sc2ccccc2n1C)c1ccccc1Br | 11.9%
5 | OC(c1ccccc1)c1nc(/C=C/c2ccccc2)cs1 (stereo not given) | 47.4%
6 | O=C(NC1CCc2ccccc21)c1ccc(-c2ccc3c(c2)OCCO3)s1 (stereo not given) | 34.8%
7 | c1cc2c(cc1[C@H]1OC[C@H]3[C@@H]1CO[C@H]3c1ccc3c(c1)OCO3)OCO2 | 49%
8 | CCC(=NNc1ccnc2cc(Cl)ccc12)c1ccccc1 | 93.9% (active)
9 | COC(=O)NNC(=S)NC(=O)C12CC3CC(CC(C3)C1)C2 | 97.8% (active)
10 | CN1CCN(c2ccc3nc(-c4c(N)c5c(F)cccc5[nH]c4=O)[nH]c3c2)CC1 | 30.7%
11 | CCc1cc(=O)[nH]c(-n2nc(C)cc2NC(=O)c2cc(OC)c(OC)c(OC)c2)n1 | -22.3%
12 | O=C(CCc1nnc(Cc2ccc(-c3ccccc3)cc2)o1)NC1CCc2ccccc21 (stereo not given) | 62% (active)
13 | Fc1c(F)c(F)c(NN=Cc2ccc3c(c2)OCO3)c(F)c1F | 89.5% (active)
14 | O=C(Nc1ccc(N2CCc3ccccc32)cc1)C1CCOC1 (stereo not given) | 74.7% (active)
15 | O=C(CCCc1cccs1)N1CCN(c2ccccc2O)CC1 | 13%
16 | Nc1cc(Cl)ccc1Oc1ccc(Cl)cc1 | -29.7%
17 | Clc1ccc(C2CC(c3ccc(Cl)cc3)n3nnnc3N2)cc1 (stereo not given) | 66.5% (active)
18 | O=C(Nc1nc(-c2c[nH]c3ccccc23)cs1)c1ccc(F)cc1Cl | 17%
19 | CN(C)C=Nc1nc(-c2ccc3ccccc3c2)cs1 | -25.4%
20 | Cc1cc(=O)[nH]c(-n2nc(-c3cccs3)cc2NC(=O)C2CCCCC2)n1 | 100% (active)
21 | Cc1ccccc1CCNC(=O)Cn1c(-c2cccs2)n[nH]c1=S | 1.7%
22 | O=S(=O)(C1=Cc2ccccc2CC1)N1CCC2CCCCC2C1 (stereo not given) | 21.1%

Row | Structure (SMILES) | inhibition
23 | O=c1ccc(-c2cccc(Br)c2)nn1Cc1ccccc1 | 22.6%
24 | Cc1cc2cc(C(=O)N3CCCC(C(=O)Nc4ccc(-c5ccco5)cc4)C3)ccc2o1 (stereo not given) | -11.5%
25 | CCCc1ccc(-c2ccc(NC(=O)C3COCCO3)cc2)cc1 (stereo not given) | 72.3% (active)
26 | Cc1cc(NC(=O)c2ccc(-c3ccccc3)cc2)n(-c2nc(C)c(C)c(=O)[nH]2)n1 | 100% (active)
27 | O=C(COc1ccc2ccccc2c1)N1CCC(Nc2ccccc2)CC1 | 3.84%
28 | Cc1ccc(O)c(C(=O)N(C)Cc2ccccc2C(F)(F)F)c1 | 14.5%
29 | COc1ccc(OCCCCOc2ccccc2)cc1 | 27.8%
30 | COc1ccc(CC(=O)Nc2cc(-c3cccs3)nn2-c2nc(C(C)C)cc(=O)[nH]2)cc1 | 100% (active)
31 | CCCCOc1ccc(C(=O)Nc2cc(C)nn2-c2nc(CCC)cc(=O)[nH]2)cc1 | 101% (active)
32 | O=C1N=C2OC(C(=O)Nc3cccc(Cc4ccccc4)c3)=CN2CCN1 | 91.3% (active)
33 | CCc1ccc(C(=O)Nc2ncc(C)s2)s1 | 62.1% (active)
34 | COc1ccc(N=C2SCCN2CC(=O)c2ccc(Cl)cc2)cc1 | -4.26%
35 | CN(Cc1nc(-c2ccccc2)no1)Cc1ccnc2ccccc12 | -26.1%
36 | CC1CCc2c(sc3nc(C(C)N4CCOCC4)[nH]c(=O)c23)C1 (stereo not given) | 49.6%
37 | Cc1cc(C(=O)O)c(C)n1C | -7.58%
38 | Cc1cc(C)cc(NC(=O)COc2coc(CN3CCc4ccccc43)cc2=O)c1 | 69.1% (active)
39 | Cc1ccc(OCc2cc(C(=O)NC(C)c3nc(-c4ccccc4)no3)no2)cc1C (stereo not given) | 23%
40 | CN(CCC(O)c1ccccc1)C(=O)c1cc(COc2cccc3cnccc23)on1 (stereo not given) | 48.2%
41 | CCS(=O)(=O)c1ccc(NC(=O)Cc2ccc(Cl)c(Cl)c2)cc1 | 41.3%
42 | COc1ccc(NC(=O)CNS(=O)(=O)c2cnn(C)c2)cc1Cl | 85.8% (active)
43 | CCCC(CCC)=NNc1ncnc2sc(C)c(C)c12 | 96.3% (active)
44 | COc1ccc(Cn2c(C3CCCCC3)nc3oc4ccccc4c(=O)c3c2=O)cc1 | -20.8%

Row | Structure (SMILES) | inhibition
45 | O=C(Cc1cc(-c2ccc3c(c2)OCO3)on1)NCc1cccs1 | 90.9% (active)
46 | O=C(Nc1nnc(C2CC2)s1)N1CCC(Cc2cccc(F)c2)CC1 | -2.76%
47 | Cc1nn(-c2ccccc2)c2[nH]cc(C(=O)NCc3ccccc3Cl)c(=O)c12 | 31.5%
48 | CC(Nc1ccc(OCC(F)(F)F)cc1)C(=O)Nc1ccc(Cl)cn1 (stereo not given) | 97% (active)
49 | CCCCc1ccc(NC(=O)/C=C/c2cnn(C)c2C)cc1 | 93.3% (active)
50 | COc1ccc(OCc2cc(C(=O)NC(C)c3csc(C)n3)no2)c(Cl)c1 (stereo not given) | 36.7%
51 | O=C(NCCOc1ccc(C(F)(F)F)cc1)C1CSc2ccccc2O1 (stereo not given) | 77.1% (active)
52 | Cc1ccc(Cn2nc(C)c(C=c3s/c(=C\C(=O)C(C)(C)C)[nH]c3=O)c2C)cc1 | 9.64%
53 | Oc1ccc(Br)cc1-c1nc2cnccn2c1NC1CCCC1 | 37.9%
54 | COC(=O)C(C)OC(=O)c1c[nH]c2cc(Br)c(Br)cc12 (stereo not given) | 24.9%
55 | COc1cc(/C=C/C(=O)Nc2cc(C)nn2-c2nc(C)c(C)c(=O)[nH]2)cc(OC)c1OC | 99.5% (active)
56 | CCOc1ccc2nc(NC(=O)c3ccc(C)o3)sc2c1 | 25.2%
57 | Cc1nn(-c2ccc(C(F)(F)F)cc2)c(C)c1[C@@H]1C=C[C@@H](NCc2ccc(N(C)C)cc2)C1 | 78.3% (active)
58 | CCCc1cc(=O)[nH]c(-n2nc(C)cc2N)n1 | 101% (active)
59 | Cn1ccc(CC(=O)N2CCCC(C(=O)Nc3ccc(-c4ccco4)cc3)C2)c1 (stereo not given) | 84.1% (active)
60 | O=C(Nc1ccc(CNS(=O)(=O)c2c(Cl)cccc2Cl)cc1)C1CC1 | 27.6%
61 | CCOC(=O)C(=O)N1CCC(CCc2ccccc2)CC1 | 90.7% (active)
62 | O=C(Nc1ccc([N+](=O)[O-])cc1)c1ccc(Br)s1 | 91.6% (active)
63 | Fc1ccccc1CC1CCN(Cc2nc(-c3cccs3)no2)CC1 | 83.9% (active)
64 | CCc1c(C)nc(-c2ccc(C(F)(F)F)cc2)nc1N1CCNCC1 | 61.7% (active)
65 | Cc1ccc(OCc2cc(C(=O)N(C)Cc3csc(-c4ccccc4)n3)no2)cn1 | 73% (active)
